Legend:
Test in all cases: log2 ratio of Biotin-Ahx-Ub-VS probe labelling (fragment/DMSO); higher = less target engagement (more negative = stronger competition), active = hit call of the paper (q ≤ 0.05, log2 ratio ≤ -1)
Details in all cases: compound concentration: 200 uM; treatment time: 3 h
USP34 = USP34 (UniProt Q70CQ2)
Procedure, shortened: (§1)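 The table lists average log2 ratios of fragment over vehicle, from an unpaired t-test on global-median-normalised Spectronaut label-free quantities. Proteins with ≥2 unique peptides were used. Samples were HEK293T lysate (495 µg) treated in triplicate with fragment at 200 µM or vehicle for 3 h, then with Biotin-Ahx-Ub-VS (0.5 µM final) for 1 h, with labelled DUBs NeutrAvidin-enriched and run by diaPASEF LC-MS/MS.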

USP36 = target: T1, USP36 (UniProt Q9P275)
T1 sequence (whole entry): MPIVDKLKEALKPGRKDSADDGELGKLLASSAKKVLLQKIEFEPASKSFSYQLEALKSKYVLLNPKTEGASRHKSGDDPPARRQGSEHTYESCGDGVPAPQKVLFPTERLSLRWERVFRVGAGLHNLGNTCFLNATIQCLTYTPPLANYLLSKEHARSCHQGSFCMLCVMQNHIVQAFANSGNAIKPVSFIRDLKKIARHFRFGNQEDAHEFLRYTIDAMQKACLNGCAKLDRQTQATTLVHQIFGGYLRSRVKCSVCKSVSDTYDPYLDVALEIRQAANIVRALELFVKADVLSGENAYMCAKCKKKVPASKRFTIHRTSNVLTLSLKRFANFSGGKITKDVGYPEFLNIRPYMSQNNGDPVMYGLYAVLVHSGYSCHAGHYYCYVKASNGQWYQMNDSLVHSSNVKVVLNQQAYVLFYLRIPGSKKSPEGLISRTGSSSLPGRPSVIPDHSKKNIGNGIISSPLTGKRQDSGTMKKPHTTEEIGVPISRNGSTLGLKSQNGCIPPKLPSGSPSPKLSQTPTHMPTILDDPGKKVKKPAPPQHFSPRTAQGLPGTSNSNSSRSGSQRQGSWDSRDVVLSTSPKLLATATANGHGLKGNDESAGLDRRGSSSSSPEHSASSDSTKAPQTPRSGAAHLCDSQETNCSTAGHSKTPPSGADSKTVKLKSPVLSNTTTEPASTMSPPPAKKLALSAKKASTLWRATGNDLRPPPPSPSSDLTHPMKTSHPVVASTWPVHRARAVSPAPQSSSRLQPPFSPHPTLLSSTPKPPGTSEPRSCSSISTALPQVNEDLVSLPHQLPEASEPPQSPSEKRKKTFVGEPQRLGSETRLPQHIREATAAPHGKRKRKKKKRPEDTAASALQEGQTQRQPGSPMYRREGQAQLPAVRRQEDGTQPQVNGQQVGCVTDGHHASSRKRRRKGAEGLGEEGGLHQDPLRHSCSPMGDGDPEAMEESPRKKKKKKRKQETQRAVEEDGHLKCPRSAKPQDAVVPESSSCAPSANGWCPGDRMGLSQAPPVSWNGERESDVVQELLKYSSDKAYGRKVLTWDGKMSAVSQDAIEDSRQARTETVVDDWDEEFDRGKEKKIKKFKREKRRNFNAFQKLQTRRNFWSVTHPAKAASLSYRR
Procedure, shortened: as §1

USP38 = target: T2, USP38 (UniProt Q8NB14)
T2 sequence (whole entry): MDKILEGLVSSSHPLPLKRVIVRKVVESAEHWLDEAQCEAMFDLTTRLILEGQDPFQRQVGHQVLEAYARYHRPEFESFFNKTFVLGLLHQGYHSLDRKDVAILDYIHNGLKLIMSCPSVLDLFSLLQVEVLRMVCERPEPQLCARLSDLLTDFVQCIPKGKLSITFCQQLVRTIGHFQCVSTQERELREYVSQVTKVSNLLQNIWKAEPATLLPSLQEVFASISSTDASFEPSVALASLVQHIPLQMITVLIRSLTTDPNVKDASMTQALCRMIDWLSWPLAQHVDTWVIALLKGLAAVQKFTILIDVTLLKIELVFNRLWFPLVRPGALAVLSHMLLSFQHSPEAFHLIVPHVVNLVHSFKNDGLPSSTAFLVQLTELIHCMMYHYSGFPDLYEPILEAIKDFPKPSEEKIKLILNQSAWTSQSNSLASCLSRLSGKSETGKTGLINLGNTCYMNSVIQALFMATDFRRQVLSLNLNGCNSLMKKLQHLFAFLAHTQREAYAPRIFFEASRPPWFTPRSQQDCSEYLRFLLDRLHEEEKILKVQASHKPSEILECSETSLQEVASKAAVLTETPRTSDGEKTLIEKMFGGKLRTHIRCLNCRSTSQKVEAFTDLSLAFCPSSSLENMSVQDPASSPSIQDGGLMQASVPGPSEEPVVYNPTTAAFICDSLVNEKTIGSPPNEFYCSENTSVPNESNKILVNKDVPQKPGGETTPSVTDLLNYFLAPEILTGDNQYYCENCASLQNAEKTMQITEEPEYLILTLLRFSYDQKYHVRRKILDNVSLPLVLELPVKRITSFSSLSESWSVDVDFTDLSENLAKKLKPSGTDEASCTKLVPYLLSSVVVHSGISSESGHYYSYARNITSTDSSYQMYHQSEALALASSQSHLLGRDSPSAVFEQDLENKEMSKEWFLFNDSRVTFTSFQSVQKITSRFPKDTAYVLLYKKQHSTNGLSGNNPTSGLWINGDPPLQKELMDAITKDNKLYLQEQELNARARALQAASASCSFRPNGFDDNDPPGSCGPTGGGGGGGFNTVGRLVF
Procedure, shortened: as §1

USP39 = target: T3, USP39 (UniProt Q53GS9)
T3 sequence (whole entry): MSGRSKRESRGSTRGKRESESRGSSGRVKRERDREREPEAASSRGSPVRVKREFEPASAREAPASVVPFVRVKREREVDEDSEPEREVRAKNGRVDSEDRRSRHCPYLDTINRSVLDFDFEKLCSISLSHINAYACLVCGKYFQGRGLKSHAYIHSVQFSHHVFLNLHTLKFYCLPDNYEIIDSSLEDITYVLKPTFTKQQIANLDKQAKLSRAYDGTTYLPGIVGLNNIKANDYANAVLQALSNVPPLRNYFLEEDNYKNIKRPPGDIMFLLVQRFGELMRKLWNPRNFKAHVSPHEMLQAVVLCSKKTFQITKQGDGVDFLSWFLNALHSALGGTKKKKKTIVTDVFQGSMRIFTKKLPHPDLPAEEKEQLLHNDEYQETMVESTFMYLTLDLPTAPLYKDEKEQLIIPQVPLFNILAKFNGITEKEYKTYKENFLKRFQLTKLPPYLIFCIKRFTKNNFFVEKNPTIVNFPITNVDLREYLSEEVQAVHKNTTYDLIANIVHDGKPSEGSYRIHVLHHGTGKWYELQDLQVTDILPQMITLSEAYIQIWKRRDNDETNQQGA
Procedure, shortened: as §1

USP4 = target: T4, USP4 (UniProt Q13107)
T4 sequence (whole entry): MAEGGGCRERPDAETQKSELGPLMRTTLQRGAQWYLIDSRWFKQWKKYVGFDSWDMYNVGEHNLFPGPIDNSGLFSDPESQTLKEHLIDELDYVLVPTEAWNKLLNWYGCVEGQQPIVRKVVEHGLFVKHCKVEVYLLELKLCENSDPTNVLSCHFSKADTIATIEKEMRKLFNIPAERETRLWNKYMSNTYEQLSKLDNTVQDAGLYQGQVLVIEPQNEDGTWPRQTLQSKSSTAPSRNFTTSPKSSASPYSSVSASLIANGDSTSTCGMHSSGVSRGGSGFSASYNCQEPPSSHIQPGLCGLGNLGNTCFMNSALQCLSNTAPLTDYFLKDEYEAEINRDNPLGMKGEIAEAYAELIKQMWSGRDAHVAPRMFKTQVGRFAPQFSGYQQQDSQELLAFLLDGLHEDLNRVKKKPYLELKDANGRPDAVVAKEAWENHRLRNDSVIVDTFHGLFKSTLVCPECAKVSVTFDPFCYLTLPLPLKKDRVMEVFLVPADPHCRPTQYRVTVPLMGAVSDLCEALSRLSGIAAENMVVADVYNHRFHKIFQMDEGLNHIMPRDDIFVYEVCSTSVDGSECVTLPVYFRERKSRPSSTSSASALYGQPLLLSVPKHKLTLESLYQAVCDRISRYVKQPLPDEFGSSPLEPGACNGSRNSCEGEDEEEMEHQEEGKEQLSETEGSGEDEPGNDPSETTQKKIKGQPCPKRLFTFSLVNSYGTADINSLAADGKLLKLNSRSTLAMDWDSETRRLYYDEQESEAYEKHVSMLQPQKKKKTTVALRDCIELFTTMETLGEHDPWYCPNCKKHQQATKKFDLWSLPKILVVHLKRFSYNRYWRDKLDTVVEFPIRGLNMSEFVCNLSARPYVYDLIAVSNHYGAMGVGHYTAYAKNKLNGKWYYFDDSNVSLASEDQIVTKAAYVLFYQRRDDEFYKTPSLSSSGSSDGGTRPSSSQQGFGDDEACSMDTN
Procedure, shortened: as §1

Measured: log2 ratio of Biotin-Ahx-Ub-VS probe labelling

Chain of USP34 (Q70CQ2 whole entry, the tested form may be a part): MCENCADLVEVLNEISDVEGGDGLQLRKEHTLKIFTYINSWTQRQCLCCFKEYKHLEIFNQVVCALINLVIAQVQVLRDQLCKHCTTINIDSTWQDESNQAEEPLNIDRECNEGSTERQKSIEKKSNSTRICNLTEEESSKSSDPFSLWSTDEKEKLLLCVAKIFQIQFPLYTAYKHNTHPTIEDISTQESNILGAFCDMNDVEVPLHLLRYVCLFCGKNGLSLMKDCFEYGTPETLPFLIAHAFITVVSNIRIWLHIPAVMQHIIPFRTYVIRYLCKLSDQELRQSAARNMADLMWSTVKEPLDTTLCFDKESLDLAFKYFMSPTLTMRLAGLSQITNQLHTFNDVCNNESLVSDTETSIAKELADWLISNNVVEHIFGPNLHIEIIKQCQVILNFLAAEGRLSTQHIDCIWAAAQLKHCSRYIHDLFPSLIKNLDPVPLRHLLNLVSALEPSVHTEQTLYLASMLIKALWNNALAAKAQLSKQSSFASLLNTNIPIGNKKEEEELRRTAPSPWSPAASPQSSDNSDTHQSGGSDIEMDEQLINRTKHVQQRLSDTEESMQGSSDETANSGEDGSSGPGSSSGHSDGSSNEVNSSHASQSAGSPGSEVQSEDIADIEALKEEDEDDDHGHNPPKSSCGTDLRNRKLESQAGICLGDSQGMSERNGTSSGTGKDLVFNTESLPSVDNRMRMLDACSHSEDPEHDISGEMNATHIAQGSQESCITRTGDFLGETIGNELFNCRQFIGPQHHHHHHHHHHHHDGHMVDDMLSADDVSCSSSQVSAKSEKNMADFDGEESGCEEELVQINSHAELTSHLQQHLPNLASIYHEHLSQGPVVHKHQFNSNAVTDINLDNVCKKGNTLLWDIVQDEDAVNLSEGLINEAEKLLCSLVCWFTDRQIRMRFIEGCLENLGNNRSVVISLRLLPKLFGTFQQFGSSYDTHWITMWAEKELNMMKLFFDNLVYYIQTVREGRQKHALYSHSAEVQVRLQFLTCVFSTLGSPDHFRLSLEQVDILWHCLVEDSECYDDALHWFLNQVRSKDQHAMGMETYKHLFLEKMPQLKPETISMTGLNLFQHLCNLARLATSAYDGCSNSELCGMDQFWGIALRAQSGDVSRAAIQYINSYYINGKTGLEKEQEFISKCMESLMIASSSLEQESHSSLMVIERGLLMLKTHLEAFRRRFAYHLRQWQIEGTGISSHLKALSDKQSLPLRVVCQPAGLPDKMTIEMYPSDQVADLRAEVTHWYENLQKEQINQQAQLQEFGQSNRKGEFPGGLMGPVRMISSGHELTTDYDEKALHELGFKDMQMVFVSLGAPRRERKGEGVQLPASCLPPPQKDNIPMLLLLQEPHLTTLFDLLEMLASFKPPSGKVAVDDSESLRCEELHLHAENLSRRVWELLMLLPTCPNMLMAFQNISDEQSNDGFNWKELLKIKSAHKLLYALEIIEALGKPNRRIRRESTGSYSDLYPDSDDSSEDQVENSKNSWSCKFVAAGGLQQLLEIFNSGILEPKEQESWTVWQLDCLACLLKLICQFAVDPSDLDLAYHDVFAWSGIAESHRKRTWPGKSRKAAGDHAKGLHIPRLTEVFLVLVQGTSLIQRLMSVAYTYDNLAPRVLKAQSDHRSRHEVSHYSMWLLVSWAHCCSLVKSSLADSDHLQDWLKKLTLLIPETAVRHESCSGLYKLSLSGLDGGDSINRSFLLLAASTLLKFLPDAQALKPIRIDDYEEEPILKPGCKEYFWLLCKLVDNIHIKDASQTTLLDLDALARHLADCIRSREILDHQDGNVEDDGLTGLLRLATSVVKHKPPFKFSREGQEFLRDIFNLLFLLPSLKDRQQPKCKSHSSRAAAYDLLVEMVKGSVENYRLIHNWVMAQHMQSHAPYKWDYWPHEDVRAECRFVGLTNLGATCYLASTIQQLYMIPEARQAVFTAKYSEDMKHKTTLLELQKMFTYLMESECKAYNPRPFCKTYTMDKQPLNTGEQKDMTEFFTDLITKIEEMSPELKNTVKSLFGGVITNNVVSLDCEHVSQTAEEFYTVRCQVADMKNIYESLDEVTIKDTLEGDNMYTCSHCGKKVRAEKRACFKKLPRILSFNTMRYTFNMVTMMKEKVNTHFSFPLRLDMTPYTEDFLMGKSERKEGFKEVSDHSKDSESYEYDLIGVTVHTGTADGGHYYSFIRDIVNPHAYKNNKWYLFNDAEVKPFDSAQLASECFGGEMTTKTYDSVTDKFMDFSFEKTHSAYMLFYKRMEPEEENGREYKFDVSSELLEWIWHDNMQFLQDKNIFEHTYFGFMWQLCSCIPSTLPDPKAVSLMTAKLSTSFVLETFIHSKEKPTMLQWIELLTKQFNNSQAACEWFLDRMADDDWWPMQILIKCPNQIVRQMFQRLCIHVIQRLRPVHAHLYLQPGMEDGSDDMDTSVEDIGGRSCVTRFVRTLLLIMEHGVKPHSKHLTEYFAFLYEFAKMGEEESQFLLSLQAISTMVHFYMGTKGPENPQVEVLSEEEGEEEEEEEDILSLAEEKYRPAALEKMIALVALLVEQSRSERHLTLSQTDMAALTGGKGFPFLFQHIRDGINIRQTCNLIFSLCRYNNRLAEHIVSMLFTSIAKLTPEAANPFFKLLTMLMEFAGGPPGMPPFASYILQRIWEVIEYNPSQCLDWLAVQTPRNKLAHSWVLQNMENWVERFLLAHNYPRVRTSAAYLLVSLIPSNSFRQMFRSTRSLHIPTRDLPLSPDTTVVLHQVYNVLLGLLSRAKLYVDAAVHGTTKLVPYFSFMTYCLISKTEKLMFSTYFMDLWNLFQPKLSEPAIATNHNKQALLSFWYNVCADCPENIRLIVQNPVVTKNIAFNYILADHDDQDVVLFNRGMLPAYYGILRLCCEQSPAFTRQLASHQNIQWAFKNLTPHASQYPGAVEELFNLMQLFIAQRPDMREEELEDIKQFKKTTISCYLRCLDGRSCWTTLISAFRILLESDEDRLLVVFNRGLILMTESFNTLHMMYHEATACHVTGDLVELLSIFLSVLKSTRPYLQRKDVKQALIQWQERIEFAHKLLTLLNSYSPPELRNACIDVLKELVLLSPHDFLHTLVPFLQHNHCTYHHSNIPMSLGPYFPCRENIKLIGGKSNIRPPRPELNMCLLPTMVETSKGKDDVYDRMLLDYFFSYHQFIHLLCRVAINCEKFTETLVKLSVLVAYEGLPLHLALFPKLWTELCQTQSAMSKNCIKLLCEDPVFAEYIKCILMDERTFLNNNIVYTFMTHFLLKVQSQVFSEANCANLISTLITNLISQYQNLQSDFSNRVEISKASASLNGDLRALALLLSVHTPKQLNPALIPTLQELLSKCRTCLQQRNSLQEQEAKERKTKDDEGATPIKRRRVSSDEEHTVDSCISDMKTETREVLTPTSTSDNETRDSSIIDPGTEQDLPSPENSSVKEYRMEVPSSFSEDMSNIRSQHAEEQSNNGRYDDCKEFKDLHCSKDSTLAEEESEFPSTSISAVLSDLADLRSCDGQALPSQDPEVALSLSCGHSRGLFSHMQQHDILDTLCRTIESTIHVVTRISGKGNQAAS

O=C(CCl)NCc1cccc(N2CCCC2=O)c1
inactive: USP34 -0.203 | USP36 -0.212 | USP38 -0.128 | USP39 -0.0958 | USP4 0.0693
